Among the data in ChEMBL document CHEMBL1961873, “Compounds: GSK PKIS; Assays: Nanosyn kinase panel” (2012) are inhibition values, retold here.

Assay [1] has as its target T1, Ephrin type-B receptor 2 (Homo sapiens) (UniProt P29323).
T1 sequence (whole entry): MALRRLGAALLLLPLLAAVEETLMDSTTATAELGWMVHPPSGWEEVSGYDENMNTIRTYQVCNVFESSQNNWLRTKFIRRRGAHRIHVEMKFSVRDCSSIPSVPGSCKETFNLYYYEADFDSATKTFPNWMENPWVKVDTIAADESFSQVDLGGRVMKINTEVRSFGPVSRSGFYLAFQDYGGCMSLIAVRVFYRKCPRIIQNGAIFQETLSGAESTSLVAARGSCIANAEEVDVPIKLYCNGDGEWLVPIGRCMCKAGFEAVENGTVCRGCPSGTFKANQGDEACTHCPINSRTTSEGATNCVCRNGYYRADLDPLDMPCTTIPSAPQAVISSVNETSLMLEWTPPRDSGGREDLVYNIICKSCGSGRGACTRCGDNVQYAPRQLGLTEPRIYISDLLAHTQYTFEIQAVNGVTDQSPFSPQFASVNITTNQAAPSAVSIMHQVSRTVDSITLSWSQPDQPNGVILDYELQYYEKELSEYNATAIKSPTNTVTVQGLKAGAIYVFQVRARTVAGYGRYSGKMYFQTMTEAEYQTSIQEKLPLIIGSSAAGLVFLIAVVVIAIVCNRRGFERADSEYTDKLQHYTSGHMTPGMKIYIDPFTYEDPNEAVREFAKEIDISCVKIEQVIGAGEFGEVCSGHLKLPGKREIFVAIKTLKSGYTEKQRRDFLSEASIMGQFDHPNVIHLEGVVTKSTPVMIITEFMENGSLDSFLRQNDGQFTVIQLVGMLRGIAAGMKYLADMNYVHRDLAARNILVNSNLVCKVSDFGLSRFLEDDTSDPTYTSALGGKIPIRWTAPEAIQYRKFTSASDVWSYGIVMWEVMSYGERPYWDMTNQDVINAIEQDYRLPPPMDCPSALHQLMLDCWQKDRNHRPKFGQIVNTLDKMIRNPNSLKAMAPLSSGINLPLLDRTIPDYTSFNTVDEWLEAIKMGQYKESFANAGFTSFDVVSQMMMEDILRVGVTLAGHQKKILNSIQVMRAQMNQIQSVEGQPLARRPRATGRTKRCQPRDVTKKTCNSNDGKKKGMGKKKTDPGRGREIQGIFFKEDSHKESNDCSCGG
The following applies: at 1 µM.

The target of assay [2] is T2, Ephrin type-B receptor 3 (Homo sapiens) (UniProt P54753).
T2 sequence (whole entry): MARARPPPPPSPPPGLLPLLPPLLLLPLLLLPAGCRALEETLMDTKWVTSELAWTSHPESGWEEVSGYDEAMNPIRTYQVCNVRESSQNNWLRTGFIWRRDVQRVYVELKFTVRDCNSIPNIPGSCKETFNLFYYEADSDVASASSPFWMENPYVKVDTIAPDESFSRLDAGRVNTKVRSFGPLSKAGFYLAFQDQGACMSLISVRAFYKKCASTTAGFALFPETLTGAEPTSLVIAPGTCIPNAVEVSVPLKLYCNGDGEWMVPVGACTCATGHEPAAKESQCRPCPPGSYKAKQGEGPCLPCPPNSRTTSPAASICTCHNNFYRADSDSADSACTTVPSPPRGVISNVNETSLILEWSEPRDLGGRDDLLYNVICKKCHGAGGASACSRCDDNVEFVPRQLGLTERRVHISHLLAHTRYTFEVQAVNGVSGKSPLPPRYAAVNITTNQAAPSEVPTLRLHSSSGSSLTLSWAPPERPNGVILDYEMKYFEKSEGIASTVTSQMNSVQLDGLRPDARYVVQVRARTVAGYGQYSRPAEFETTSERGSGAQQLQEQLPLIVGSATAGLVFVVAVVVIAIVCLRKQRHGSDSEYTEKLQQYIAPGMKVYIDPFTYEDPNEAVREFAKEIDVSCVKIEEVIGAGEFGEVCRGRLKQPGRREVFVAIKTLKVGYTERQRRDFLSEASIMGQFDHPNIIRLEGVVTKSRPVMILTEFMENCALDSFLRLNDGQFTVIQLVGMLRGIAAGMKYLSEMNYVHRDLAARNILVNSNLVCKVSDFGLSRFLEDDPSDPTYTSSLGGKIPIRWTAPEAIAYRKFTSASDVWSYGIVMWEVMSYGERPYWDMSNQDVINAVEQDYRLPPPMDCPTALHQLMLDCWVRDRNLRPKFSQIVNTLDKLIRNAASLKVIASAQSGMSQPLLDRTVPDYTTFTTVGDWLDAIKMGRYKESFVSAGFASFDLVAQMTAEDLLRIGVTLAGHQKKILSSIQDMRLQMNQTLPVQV
As to conditions: at 0.1 µM.

The target in assay [3] is T2, Ephrin type-B receptor 3 (Homo sapiens). The following applies: at 1 µM.
For assay [4], the target named is T3, Ephrin type-B receptor 4 (Homo sapiens) (UniProt P54760).
T3 sequence (whole entry): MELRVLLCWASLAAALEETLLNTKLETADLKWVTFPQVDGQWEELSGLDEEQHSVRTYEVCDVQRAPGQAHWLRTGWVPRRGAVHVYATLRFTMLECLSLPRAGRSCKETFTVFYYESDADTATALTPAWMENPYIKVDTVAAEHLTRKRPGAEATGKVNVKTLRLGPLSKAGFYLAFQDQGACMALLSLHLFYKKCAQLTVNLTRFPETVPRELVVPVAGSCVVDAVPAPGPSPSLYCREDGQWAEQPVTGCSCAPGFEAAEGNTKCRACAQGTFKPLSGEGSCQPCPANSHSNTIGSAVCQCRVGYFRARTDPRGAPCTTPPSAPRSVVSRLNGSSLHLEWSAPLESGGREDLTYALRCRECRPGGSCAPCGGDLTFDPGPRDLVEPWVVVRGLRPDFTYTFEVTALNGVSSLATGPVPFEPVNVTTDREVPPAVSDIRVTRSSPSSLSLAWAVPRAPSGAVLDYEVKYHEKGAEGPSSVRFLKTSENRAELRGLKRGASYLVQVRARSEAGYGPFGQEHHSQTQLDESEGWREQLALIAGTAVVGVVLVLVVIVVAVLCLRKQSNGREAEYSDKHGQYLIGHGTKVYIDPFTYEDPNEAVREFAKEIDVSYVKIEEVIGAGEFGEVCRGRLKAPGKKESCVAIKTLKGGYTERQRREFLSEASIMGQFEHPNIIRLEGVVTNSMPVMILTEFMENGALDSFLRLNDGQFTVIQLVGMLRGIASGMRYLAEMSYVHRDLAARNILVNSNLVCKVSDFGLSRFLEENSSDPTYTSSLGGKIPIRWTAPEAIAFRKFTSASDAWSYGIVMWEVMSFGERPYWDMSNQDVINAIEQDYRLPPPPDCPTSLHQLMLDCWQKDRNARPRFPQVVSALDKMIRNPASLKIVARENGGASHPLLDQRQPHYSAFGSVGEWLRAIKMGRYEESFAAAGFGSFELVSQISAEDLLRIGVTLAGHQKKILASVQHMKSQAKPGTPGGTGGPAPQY
As to conditions: at 0.1 µM.

The target of assay [5] is T3, Ephrin type-B receptor 4 (Homo sapiens). The following applies: at 1 µM.
Assay [6] addresses Receptor tyrosine-protein kinase erbB-2 (Homo sapiens) (UniProt P04626). As to conditions: at 0.1 µM.
The target is the same in assay [7]. As to conditions: at 1 µM.
Assay [8] concerns the target Receptor tyrosine-protein kinase erbB-4 (Homo sapiens) (UniProt Q15303). The following applies: at 0.1 µM.
Assay [9] has the same target. The following applies: at 1 µM.
In assay [10] the target is Tyrosine-protein kinase Fer (Homo sapiens) (UniProt P16591). The following applies: at 0.1 µM.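 Further: reported figures are averaged percent inhibition of FER.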

Structures are written as SMILES.

Sequence of Tyrosine-protein kinase Fer (Homo sapiens) (P16591 whole entry, looked up): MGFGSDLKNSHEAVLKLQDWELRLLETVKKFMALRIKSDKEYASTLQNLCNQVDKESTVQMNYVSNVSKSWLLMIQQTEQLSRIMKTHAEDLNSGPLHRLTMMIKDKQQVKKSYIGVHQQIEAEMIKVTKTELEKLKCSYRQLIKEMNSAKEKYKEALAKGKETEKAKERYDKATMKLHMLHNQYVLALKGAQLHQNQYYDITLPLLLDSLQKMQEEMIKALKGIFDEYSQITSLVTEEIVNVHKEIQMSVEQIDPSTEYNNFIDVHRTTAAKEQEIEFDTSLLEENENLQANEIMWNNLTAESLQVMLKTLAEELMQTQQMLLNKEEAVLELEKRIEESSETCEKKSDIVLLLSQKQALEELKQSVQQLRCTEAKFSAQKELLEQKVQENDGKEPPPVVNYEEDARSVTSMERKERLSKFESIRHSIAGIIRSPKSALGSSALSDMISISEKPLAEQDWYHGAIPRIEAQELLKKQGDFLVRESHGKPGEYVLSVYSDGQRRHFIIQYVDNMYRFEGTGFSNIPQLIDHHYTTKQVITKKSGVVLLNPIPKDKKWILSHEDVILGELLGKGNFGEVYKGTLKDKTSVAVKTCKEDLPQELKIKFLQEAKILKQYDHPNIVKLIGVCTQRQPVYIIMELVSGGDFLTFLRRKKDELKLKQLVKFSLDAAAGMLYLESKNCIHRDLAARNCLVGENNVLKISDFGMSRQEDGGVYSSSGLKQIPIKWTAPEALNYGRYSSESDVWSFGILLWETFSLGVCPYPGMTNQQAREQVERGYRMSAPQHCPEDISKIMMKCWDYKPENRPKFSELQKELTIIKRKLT
Sequence of Receptor tyrosine-protein kinase erbB-2 (Homo sapiens) (P04626 whole entry): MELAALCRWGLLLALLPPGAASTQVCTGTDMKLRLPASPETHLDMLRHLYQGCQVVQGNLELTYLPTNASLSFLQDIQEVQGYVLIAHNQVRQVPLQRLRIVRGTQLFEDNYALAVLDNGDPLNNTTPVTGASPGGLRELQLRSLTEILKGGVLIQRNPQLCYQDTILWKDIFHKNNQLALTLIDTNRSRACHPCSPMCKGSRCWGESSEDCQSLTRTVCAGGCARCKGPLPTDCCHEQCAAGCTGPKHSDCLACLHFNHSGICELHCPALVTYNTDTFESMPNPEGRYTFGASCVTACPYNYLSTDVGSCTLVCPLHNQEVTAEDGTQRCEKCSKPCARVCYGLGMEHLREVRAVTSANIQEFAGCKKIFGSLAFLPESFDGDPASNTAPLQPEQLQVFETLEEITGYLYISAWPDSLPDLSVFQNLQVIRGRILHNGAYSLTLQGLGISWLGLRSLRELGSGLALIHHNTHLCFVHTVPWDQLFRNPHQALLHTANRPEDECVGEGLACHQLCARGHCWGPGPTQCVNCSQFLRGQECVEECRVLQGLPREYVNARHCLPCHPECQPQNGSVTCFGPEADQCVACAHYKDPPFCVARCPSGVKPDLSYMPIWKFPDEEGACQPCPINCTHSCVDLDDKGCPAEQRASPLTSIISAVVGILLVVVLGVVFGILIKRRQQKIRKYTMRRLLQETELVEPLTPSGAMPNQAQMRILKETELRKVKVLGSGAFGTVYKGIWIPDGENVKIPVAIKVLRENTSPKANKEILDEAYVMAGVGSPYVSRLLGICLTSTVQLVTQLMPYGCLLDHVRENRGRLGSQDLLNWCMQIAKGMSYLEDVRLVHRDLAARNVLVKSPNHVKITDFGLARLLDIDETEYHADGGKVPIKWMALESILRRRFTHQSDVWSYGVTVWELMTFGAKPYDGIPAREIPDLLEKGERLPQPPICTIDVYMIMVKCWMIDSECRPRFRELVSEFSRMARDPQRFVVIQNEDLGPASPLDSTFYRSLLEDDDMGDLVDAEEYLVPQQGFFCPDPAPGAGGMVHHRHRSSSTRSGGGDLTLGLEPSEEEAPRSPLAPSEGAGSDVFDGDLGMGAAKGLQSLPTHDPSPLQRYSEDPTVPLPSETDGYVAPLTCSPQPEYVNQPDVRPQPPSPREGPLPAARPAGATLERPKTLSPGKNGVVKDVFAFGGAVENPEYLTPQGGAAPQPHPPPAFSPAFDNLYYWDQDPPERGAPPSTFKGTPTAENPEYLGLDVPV
Sequence of Receptor tyrosine-protein kinase erbB-4 (Homo sapiens) (Q15303 whole entry): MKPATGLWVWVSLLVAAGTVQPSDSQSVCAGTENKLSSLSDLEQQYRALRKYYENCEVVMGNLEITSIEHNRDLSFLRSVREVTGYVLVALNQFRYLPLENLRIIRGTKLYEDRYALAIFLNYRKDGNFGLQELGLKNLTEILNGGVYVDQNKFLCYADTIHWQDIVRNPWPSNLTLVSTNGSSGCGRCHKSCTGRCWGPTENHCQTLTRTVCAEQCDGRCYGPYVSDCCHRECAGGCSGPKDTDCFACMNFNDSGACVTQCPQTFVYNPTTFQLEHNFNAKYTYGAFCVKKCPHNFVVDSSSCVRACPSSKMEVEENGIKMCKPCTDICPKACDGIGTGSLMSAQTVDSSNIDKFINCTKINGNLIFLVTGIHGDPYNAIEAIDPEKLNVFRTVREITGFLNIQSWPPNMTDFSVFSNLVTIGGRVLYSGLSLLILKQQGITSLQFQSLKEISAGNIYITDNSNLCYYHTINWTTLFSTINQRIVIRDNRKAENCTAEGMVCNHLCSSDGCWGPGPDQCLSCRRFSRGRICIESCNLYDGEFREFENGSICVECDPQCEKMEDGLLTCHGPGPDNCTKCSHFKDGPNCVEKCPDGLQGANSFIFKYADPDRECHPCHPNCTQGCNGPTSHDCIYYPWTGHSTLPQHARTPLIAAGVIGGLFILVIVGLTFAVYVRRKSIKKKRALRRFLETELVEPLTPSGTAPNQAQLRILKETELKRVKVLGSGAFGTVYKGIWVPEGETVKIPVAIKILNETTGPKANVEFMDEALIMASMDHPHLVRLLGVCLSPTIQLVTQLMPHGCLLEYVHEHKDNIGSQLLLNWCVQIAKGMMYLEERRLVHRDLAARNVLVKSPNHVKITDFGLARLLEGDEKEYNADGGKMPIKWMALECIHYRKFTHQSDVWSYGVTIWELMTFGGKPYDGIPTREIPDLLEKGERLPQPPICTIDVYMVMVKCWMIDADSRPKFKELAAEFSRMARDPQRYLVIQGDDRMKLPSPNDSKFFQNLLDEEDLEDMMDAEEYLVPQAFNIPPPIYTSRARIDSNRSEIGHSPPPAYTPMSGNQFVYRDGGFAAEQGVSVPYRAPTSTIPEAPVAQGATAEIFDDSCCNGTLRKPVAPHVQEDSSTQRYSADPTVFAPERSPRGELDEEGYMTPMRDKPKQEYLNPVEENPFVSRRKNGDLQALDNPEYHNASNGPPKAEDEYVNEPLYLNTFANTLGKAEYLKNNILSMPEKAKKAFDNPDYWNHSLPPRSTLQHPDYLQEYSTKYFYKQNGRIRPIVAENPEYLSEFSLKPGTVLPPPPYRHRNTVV

The inhibition is the change of the read-out against control, counted positive when it falls. As for `NCc1ccc(-c2nc(-c3ccc(Cl)c(O)c3)c(-c3ccncc3)[nH]2)cc1`, the inhibition was 8.63% in assay [1]; 5.47% in [2]; 12.8% in [3]; 3.82% in assay [4]; 9.77% in [5]; -0.58% in assay [6]. The inhibition is -0.9% in assay [7], 11.1% in assay [8], 28.9% in assay [9] and 0.8% in assay [10].

In the case of `O=C(Nc1n[nH]c2nc(-c3ccco3)c(Br)cc12)C1CC1`, the inhibition was 5.48% in [1]; 4.64% in [2]; 3.95% in [3]; 2.69% in assay [4]; 3.48% in assay [5]; 1.49% in assay [6]. The inhibition in assay [7] is -3.9%; in [8], 10.1%; in assay [9], 15.8%; in assay [10], 1.93%.

Regarding `Nc1nc(-c2ccc3c(c2)C(=Cc2cc(Br)c(O)c(Br)c2)C(=O)N3)cs1`, the inhibition in assay [1] is -1.17%; in assay [2], -1.61%; in [3], -4.71%; in assay [4], -0.3%; in assay [5], -2.45%; in assay [6], -4.27%. The inhibition was 2.84% in [7], -6.34% in assay [8], -0.4% in [9] and 5.18% in assay [10].

Take `Nc1ncnc2occ(-c3ccc(NC(=O)Nc4cccc(C(F)(F)F)c4)cc3)c12`: the inhibition in assay [1] was 78.2%; in [2], 19.6%; in [3], 68.2%; in assay [4], 31.2%; in [5], 84.4%; in assay [6], -0.01%. Further, the inhibition in [7] came out at 3.75%; in assay [8], 8.79%; in assay [9] it was 15.2%; in [10], 2.94%.

With `NS(=O)(=O)c1cccc(-c2ccc3c(NC(=O)C4CC4)n[nH]c3c2)c1`, the inhibition in [1] is -0.57%; in assay [2] it was -3.25%; in assay [3], -3.05%; in assay [4] it was -1.93%; in assay [5], -1.01%; in [6], -3.46%. The inhibition was -5.29% in assay [7], -3.96% in assay [8], -3.93% in [9] and 1.7% in assay [10].

In the case of `NS(=O)(=O)c1ccc(N/N=C2\C(=O)Nc3ccc(C(=O)NCCc4c[nH]cn4)cc32)cc1`, the inhibition in [1] is 16.2%; in assay [2], 3.04%; in [3] it was 0.13%; in assay [4], 4.11%; in [5], 6.29%; in [6] it was 1.36%. Further, the results for the inhibition in assay [7], in assay [8] and in assay [9] were 1.09%, 6.82% and 7.51%, respectively.

Turning to `Cc1nn(C)c2cc(N(C)c3ccnc(Nc4cccc(S(N)(=O)=O)c4)n3)ccc12`, the inhibition amounted to 37.8% in [1]; 5.14% in assay [2]; 4.43% in assay [3]; 7.86% in [4]; 39.6% in assay [5]; 3.03% in assay [6]. For the same molecule, the inhibition in assay [7] amounted to 10.1%; in assay [8] it was 11%; in assay [9] it was 29.3%; in assay [10], 4.27%.

On to `COc1ccc2cc(-c3c(-c4ccncc4)nc(-c4ccc([S+](C)[O-])cc4)n3C)ccc2c1` (centres undefined), for which the inhibition in assay [1] amounted to 6.51%; in assay [2] it was 5.38%; in [3] it was 4.12%; in assay [4] it was 2.71%; in assay [5], 6.99%; in assay [6], 2.07%. The inhibition in assay [7] was -0.38%; in assay [8] it was 12.1%; in assay [9], 23.1%; in [10], 1.4%.

Turning to `O=C1NC(=O)C(c2cccc(Cl)c2)=C1Nc1ccc(O)c(Cl)c1`, the inhibition in [1] was -8.35%; in assay [2] it was 2.73%; in assay [3], -5.14%; in assay [4] it was 1.15%; in assay [5] it was -0.03%; in assay [6], 0.29%. Further, the inhibition is -5.89% in assay [7], 5.49% in [8], 6.06% in [9] and 3.79% in assay [10].

As to `CC(C)=Cc1cccc2c1/C(=N/Nc1ccc(S(N)(=O)=O)cc1)C(=O)N2`, the inhibition is 5.84% in [1]; 2.65% in assay [2]; -0.21% in assay [3]; 1.72% in assay [4]; 2.38% in [5]; 0.59% in assay [6]. In addition, the inhibition in assay [7] was 4.72%; in assay [8], 5.98%; in assay [9], 4.74%; in assay [10] it was 3.57%.
